Results taken from PubChem BioAssay (NCATS).
Inconclusive results are not listed. A call without a number means that no potency is given here. Activity calls are given as the source filed them. Calls come from the whole dose curve; as a rule, active = well fitted curve in the direction sought with a large enough effect; inconclusive = small, poorly fitted or top-dose-only effect, or another doubt; inactive = no such curve, though single readings can be large; an effect the other way counts as inactive or inconclusive.

Key:
[1] = S16 Schwann cell viability assay (CellTiter-Glo assay) (AID 624031);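 note: native untransfected S16 rat Schwann cells; nearly all actives have a fitted effect of over 70% in size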
Method in brief: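 Counter-screen for cytotoxicity: parental S16 rat Schwann cells lacking the PMP22 reporters, treated 24 h with compound, viability from cellular ATP by CellTiter-Glo luminescence, normalized to DMSO (0%) and no-cell wells.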

7G8 = assay: qHTS profiling for inhibitors of Plasmodium falciparum proliferation (AID 504749); note: nearly all actives have a fitted effect of over 60% in size; note: potency is the fitted concentration of half-maximal effect; conditions: P. falciparum in erythrocytes, SYBR Green DNA, 72 h; series mostly up to 12.8 µM
Method in brief: (§1)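 SYBR Green fluorescence of parasite DNA, read after lysis and overnight dark incubation, measured growth over 72 h in erythrocyte culture at 0.3% parasitemia and 2.5% hematocrit. Data normalised to DMSO and 0.29 uM artemisinin, with plate-drift correction.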

ATS95 = assay: as above; conditions: P. falciparum in erythrocytes, SYBR Green DNA, 72 h; series mostly up to 12.8 µM
Method in brief: as §1

CP191 = assay: as above; conditions: P. falciparum in erythrocytes, SYBR Green DNA, 72 h; series mostly up to 12.8 µM
Method in brief: as §1

CP211 = assay: as above; conditions: P. falciparum in erythrocytes, SYBR Green DNA, 72 h; series mostly up to 12.8 µM
Method in brief: as §1

CP237 = assay: as above; conditions: P. falciparum in erythrocytes, SYBR Green DNA, 72 h; series mostly up to 12.8 µM
Method in brief: as §1

CP269 = assay: as above; conditions: P. falciparum in erythrocytes, SYBR Green DNA, 72 h; series mostly up to 12.8 µM
Method in brief: as §1

DIV30 = assay: as above; conditions: P. falciparum in erythrocytes, SYBR Green DNA, 72 h; series mostly up to 12.8 µM
Method in brief: as §1

Dd2 = assay: as above; conditions: P. falciparum in erythrocytes, SYBR Green DNA, 72 h; series mostly up to 12.8 µM
Method in brief: as §1

GB4 = assay: as above; conditions: P. falciparum in erythrocytes, SYBR Green DNA, 72 h; series mostly up to 12.8 µM
Method in brief: as §1

N140 = assay: as above; conditions: P. falciparum in erythrocytes, SYBR Green DNA, 72 h; series mostly up to 12.8 µM
Method in brief: as §1

P93_24 = assay: as above; conditions: P. falciparum in erythrocytes, SYBR Green DNA, 72 h; series mostly up to 12.8 µM
Method in brief: as §1

P94_40 = assay: as above; conditions: P. falciparum in erythrocytes, SYBR Green DNA, 72 h; series mostly up to 12.8 µM
Method in brief: as §1

PAD = assay: as above; conditions: P. falciparum in erythrocytes, SYBR Green DNA, 72 h; series mostly up to 12.8 µM
Method in brief: as §1

PC15 = assay: as above; conditions: P. falciparum in erythrocytes, SYBR Green DNA, 72 h; series mostly up to 12.8 µM
Method in brief: as §1

PC26 = assay: as above; conditions: P. falciparum in erythrocytes, SYBR Green DNA, 72 h; series mostly up to 12.8 µM
Method in brief: as §1

ATS189 = assay: as above; conditions: P. falciparum in erythrocytes, SYBR Green DNA, 72 h; series mostly up to 12.8 µM
Method in brief: as §1

CP203 = assay: as above; conditions: P. falciparum in erythrocytes, SYBR Green DNA, 72 h; series mostly up to 12.8 µM
Method in brief: as §1

CP217 = assay: as above; conditions: P. falciparum in erythrocytes, SYBR Green DNA, 72 h; series mostly up to 12.8 µM
Method in brief: as §1

PC49 = assay: as above; conditions: P. falciparum in erythrocytes, SYBR Green DNA, 72 h; series mostly up to 12.8 µM
Method in brief: as §1

Structure (SMILES)	Potency [1]	Potency (7G8)	Potency (ATS95)	Potency (CP191)	Potency (CP211)	Potency (CP237)	Potency (CP269)	Potency (DIV30)	Potency (Dd2)	Potency (GB4)	Potency (N140)	Potency (P93_24)	Potency (P94_40)	Potency (PAD)	Potency (PC15)	Potency (PC26)	Potency (ATS189)	Potency (CP203)	Potency (CP217)	Potency (PC49)
CCN(CC)CCC[C@H](C)Nc1ccnc2cc(Cl)ccc12	inactive	1 µM (active)	10 µM (active)	8.91 µM (active)	6.75 µM (active)	4.47 µM (active)	9.53 µM (active)	6.75 µM (active)	10 µM (active)	1.51 µM (active)	11.2 µM (active)	2.82 µM (active)	5.01 µM (active)	3.55 µM (active)	2.51 µM (active)	4.78 µM (active)				
COCCc1ccc(OC[C@H](O)CNC(C)C)cc1	inactive	inactive	inactive	inactive	inactive	inactive	inactive	inactive	inactive	inactive	inactive	inactive	inactive	inactive	inactive	inactive	inactive	inactive	inactive	inactive
CC(=O)O[C@@H](C)C[N+](C)(C)C	inactive	inactive		inactive	inactive	inactive	inactive	inactive	inactive	inactive	inactive	inactive			inactive	inactive	inactive	inactive	inactive	inactive
CC(C)NC[C@H](O)c1cc(O)cc(O)c1	inactive	inactive	inactive	inactive	inactive	inactive	inactive	inactive	inactive	inactive	inactive	inactive	inactive	inactive	inactive	inactive	inactive	inactive	inactive	inactive
CO[C@]1(NC(=O)CSCC#N)C(=O)N2C(C(=O)O)=C(CSc3nnnn3C)CS[C@H]21	inactive	inactive	inactive	inactive	inactive	inactive	inactive	inactive	inactive	inactive	inactive	inactive	inactive	inactive	inactive	inactive	inactive	inactive	inactive	inactive
CN(N=O)C(=O)N[C@H]1[C@@H](O)[C@H](O)[C@H](CO)O[C@@H]1O	inactive	inactive	inactive	inactive	inactive	inactive	inactive	inactive	inactive	inactive	inactive	inactive	inactive	inactive	inactive	inactive	inactive	inactive	inactive	inactive
CCN(CC)CCC[C@H](C)Nc1c2ccc(Cl)cc2nc2ccc(OC)cc12	inactive	0.282 µM (active)	0.631 µM (active)	0.398 µM (active)	1.51 µM (active)	0.316 µM (active)	0.757 µM (active)	1.07 µM (active)	0.447 µM (active)	0.379 µM (active)	0.891 µM (active)	0.562 µM (active)	0.562 µM (active)	0.398 µM (active)	0.447 µM (active)	0.675 µM (active)	0.891 µM (active)	2.13 µM (active)	0.794 µM (active)	1.58 µM (active)
CCC[C@H]1C(=O)N2C(N(C)C)=Nc3ccc(C)cc3N2C1=O	inactive	inactive	inactive	inactive	inactive	inactive	inactive	inactive	inactive	inactive	inactive	inactive	inactive	inactive	inactive	inactive	inactive	inactive	inactive	inactive
C[C@@H](CN(C)C)CN1c2ccccc2CCc2ccccc21			inactive											inactive	inactive		inactive		inactive	inactive
COc1c(O)cc2c(c1O)[C@@H]1O[C@@H](CO)[C@@H](O)[C@@H](O)[C@@H]1OC2=O	inactive	inactive	inactive	inactive	inactive	inactive	inactive	inactive	inactive	inactive	inactive	inactive	inactive	inactive	inactive	inactive	inactive	inactive	inactive	inactive
C[C@@H](C(=O)O)c1cccc(C(=O)c2ccccc2)c1	inactive																			
CCN(CC)CC#CCOC(=O)[C@@](O)(c1ccccc1)C1CCCCC1	inactive	8.91 µM (active)									inactive							inactive		
NC(=O)OC[C@H](O)COc1ccc(Cl)cc1	inactive	inactive	inactive	inactive	inactive	inactive	inactive	inactive	inactive	inactive	inactive	inactive	inactive	inactive	inactive	inactive	inactive	inactive	inactive	inactive
C[C@H](NCCc1ccc(O)cc1)[C@@H](O)c1ccc(O)cc1	inactive	inactive	inactive	inactive	inactive	inactive	inactive	inactive	inactive	inactive	inactive	inactive	inactive	inactive	inactive	inactive	inactive	inactive	inactive	inactive
CC(C)(O/N=C(\C(=O)N[C@@H]1C(=O)N2C(C(=O)[O-])=C(C[n+]3ccccc3)CS[C@@H]12)c1csc(N)n1)C(=O)O	inactive	inactive	inactive	inactive	inactive	inactive	inactive	inactive	inactive	inactive	inactive	inactive	inactive	inactive	inactive	inactive	inactive	inactive	inactive	inactive
CO[C@H]1C[C@@H](O[C@@H]2[C@H](C)[C@H](O[C@@H]3O[C@@H](C)C[C@@H](N(C)C)[C@@H]3O)[C@H](C)C[C@]3(CO3)C(=O)[C@H](C)[C@H](O)[C@H](C)[C@H](C)OC(=O)[C@@H]2C)O[C@@H](C)[C@H]1O	inactive	inactive	inactive	inactive	inactive	inactive	inactive	inactive	inactive	inactive	inactive	inactive	inactive	inactive	inactive	inactive	inactive	inactive	inactive	inactive
CCN1C(=O)N[C@@H](c2ccccc2)C1=O	inactive	inactive		inactive	inactive	inactive	inactive	inactive	inactive	inactive	inactive	inactive	inactive	inactive	inactive	inactive	inactive	inactive	inactive	inactive
NC(N)=NC[C@@H]1COC2(CCCCC2)O1	inactive	inactive	inactive	inactive	inactive	inactive	inactive	inactive	inactive	inactive	inactive	inactive	inactive	inactive	inactive	inactive	inactive	inactive	inactive	inactive
CN[C@@H]1[C@H](O[C@@H]2O[C@H](CO)[C@@H](N)[C@H](O)[C@@H]2O)O[C@H]2C[C@@H](N)[C@@H](O[C@H]3[C@@H](O)[C@H](O)[C@H](N)C[C@@H]3N)O[C@H]2[C@H]1O	inactive	inactive	inactive	inactive	inactive	inactive	inactive	inactive	inactive	inactive	inactive	inactive	inactive	inactive	inactive	inactive	inactive	inactive	inactive	inactive
C[n+]1ccccc1/C=N\O	inactive	inactive	inactive	inactive	inactive	inactive	inactive	inactive	inactive	inactive	inactive	inactive	inactive	inactive	inactive	inactive	inactive	inactive	inactive	inactive
Cn1c(=O)c2c(ncn2C[C@@H](O)CO)n(C)c1=O	inactive	inactive	inactive		inactive	inactive	inactive	inactive	inactive	inactive	inactive	inactive	inactive	inactive	inactive	inactive	inactive	inactive	inactive	inactive
CO/N=C(/C(=O)NC1C(=O)N2C(C(=O)O)=C(CSc3nc(=O)c(O)nn3C)CSC12)c1csc(N)n1 (configuration not stated)	inactive	inactive	inactive	inactive	inactive	inactive	inactive	inactive	inactive	inactive	inactive	inactive	inactive	inactive	inactive	inactive	inactive	inactive	inactive	inactive
COc1ccc(C[C@@H]2c3cc(OC)c(OC)cc3CC[N@+]2(C)CCC(=O)OCCCCCOC(=O)CC[N@@+]2(C)CCc3cc(OC)c(OC)cc3[C@H]2Cc2ccc(OC)c(OC)c2)cc1OC	inactive	inactive	inactive	inactive	inactive	inactive	inactive	inactive	inactive	inactive	inactive	inactive	inactive	inactive	inactive	inactive	inactive	inactive	inactive	inactive
CN(C)[C@H]1C(=O)C(C(=O)NCN2CCCC2)=C(O)[C@]2(O)C(=O)C3=C(O)c4c(O)cccc4[C@@](C)(O)[C@H]3C[C@@H]12	inactive	inactive	inactive	inactive	inactive	inactive	inactive	inactive	inactive	inactive	inactive	inactive	inactive	inactive	inactive	inactive	inactive	inactive	inactive	inactive
